USP28 block: inhibitors of human USP28 deubiquitinase; inhibition, % at 25 µM; Q96RU2; hit rate 3% among 47,000; purified USP28, Ub-rhodamine cleavage fluorescence, 30 min
USP8 block: blocks human USP8 ubiquitin-rhodamine cleavage | hit rate 4.2% among 47,000 | purified USP8, Ub-rhodamine cleavage fluorescence, 30 min | AID 1645853 | inhibition, % at 20 µM
USP30 block: blocks human USP30 ubiquitin-rhodamine cleavage. inhibition, % at 25 µM. purified USP30, Ub-rhodamine cleavage fluorescence. hit rate 5.3% among 47,000. Q70CQ3. AID 1645860
USP17 block: inhibitors of human USP17 deubiquitinase; A8MUK1; purified USP17, Ub-rhodamine cleavage fluorescence, 3 h; inhibition, % at 50 µM; hit rate 6.5% among 47,000
USP10 block: blocks human USP10 ubiquitin-rhodamine cleavage; AID 1645856; inhibition, % at 20 µM; hit rate 1.1% among 47,000; purified USP10, Ub-rhodamine fluorescence, 60 min
Of the large screens only hits and unclear results are named; the others gave an inactive call. Compounds with a hit are over-represented: about 13% of the library has one in this group of screens. No stated cut-off is given here; in the data, active means inhibition above about 30%; inactive means the rest.

Cc1[nH]ncc1C(=O)N1CCCC(c2cccc(-n3ccnc3)n2)C1 (stereo not drawn)	none
CC1CCC2(C(=O)O)CCC3(C)C(=CCC4C5(C)CCC(O)C(C)(C)C5CCC43C)C2C1C (mixture of isomers)	USP30 block 40
O=C1C2=C(C(c3ccccc3)=NCCN2)C(c2cccc(F)c2)N1c1ccccc1 (stereo not drawn)	USP30 block 31.8
COc1cc2c(cc1OC)-c1cc(Oc3ccc4c(c3)OCO4)nc(=O)n1CC2	none
O=C(Nc1cccc(F)c1)C1=NOC2(CCCNC2)C1 (stereo not drawn)	none
CC(C)C[C@@H](NC(=O)OC(C)(C)C)C(=O)N1CCC(C(=O)N[C@H](Cc2ccccc2)C(=O)NCc2ccccc2F)CC1	none
CCCCN1CC(C(=O)Nc2ccc(C(=O)Nc3ccc(F)c(Cl)c3)cc2)CC1=O (stereo not drawn)	USP17 block 52
COc1ccc(Cn2c(=O)[nH]c3cc(C(=O)N4CCC(Cc5ccccc5)CC4)ccc3c2=O)cc1	USP30 block 37
Cc1cc(C)c(NC(=O)CSc2nc3cn(C)nc3c(=O)n2CC2CC2)c(C)c1	USP8 block 42, USP30 block 70, USP17 block 61
O=C(N[C@H]1[C@H](O)[C@H](O)C[C@@H]1c1ccccc1)c1cc2ccccc2s1	none
CCc1cc(C(=O)c2ccc(OC)cc2)c(NC(=O)CSc2nnc(-c3cccs3)n2C)s1	USP17 block 61 (no result: USP28 block, USP30 block)
COc1ccc(CCNC(=O)c2cc3c(s2)-c2ccccc2OC3)cc1	USP17 block 36.8 (no result: USP28 block, USP30 block)
O=C1NCCN1C1CCCN(Cc2cnn(-c3ccccc3)n2)C1 (stereo not drawn)	none
COc1ccc(CCNc2nc3c(-c4ccccc4)nnn3c3ccccc23)cc1OC	USP8 block 44
Cc1cc(C)c(NC(=O)Cn2c(SCc3cccc(F)c3)nc3cccnc32)c(C)c1	USP28 block 40, USP8 block 57, USP30 block 73, USP17 block 64
CC1(C)C[C@@H](O)[C@]2(C)CC[C@]3(C)C(=CCC4[C@@]5(C)CCC(=O)[C@](C)(CO)[C@@H]5CC[C@]43C)[C@@H]2C1 (stereo partly drawn)	none
COc1ccc(-n2nnc(C(=O)NCc3ccccc3F)c2-c2cccnc2)cc1	none (no result: USP28 block, USP30 block)
Cc1cc(=O)n(CC(=O)Nc2ccc(C)c(C)c2)c(N2CCCC2)n1	USP30 block 35
COc1ccc(CCNC(=O)c2cnn(-c3ccc([N+](=O)[O-])cc3)c2C2CCNCC2)c(OC)c1	USP30 block 34
Cc1ccc(NC(=O)Cn2c(Nc3ccc(F)cc3)nc(C)cc2=O)cc1	USP30 block 67, USP17 block 78
COc1ccc(C(=O)Nc2cc(C)c(O)c(-c3nc4ncccc4o3)c2)cc1Cl	none
COc1ccccc1NC(=O)c1cc2c(C)nn(Cc3ccccc3)c2s1	USP17 block 70
CCCCN1CC(C(=O)Nc2ccc(C(=O)Nc3ccc(Cl)cc3)cc2)CC1=O (stereo not drawn)	USP30 block 64
Cc1n[nH]c(C)c1CCc1nc2c3ccccc3nc(SCC(=O)c3ccc(F)cc3)n2n1	USP30 block 71, USP17 block 53
Cc1ccc(OCC(=O)Nc2cccc(-c3nc4ncccc4o3)c2)c(C)c1	USP30 block 59.0
O=C(Nc1ccc(F)cc1)c1c(O)c2cnn(Cc3ccccc3)c2[nH]c1=O	USP8 block 42
COc1ccc2nc(C(=O)NC(C)c3ccccc3)cn2n1 (stereo not drawn)	none
Cc1nc2cc(N3CCC(C(=O)N4CCC(N5CCCCC5)CC4)CC3)cnc2nc1C	none
COc1ccc(N2CCn3c(SCC(=O)Nc4ccccc4)nnc32)cc1	USP30 block 43
CN(Cc1nc2ccccc2n1CCCOc1ccccc1)C(=O)c1ccco1	none
O=C(Nc1ccc(Cl)cc1)c1cc(-c2ccccn2)n[nH]1	none
O=C(Nc1ccccc1)C1CCCN(C(=O)c2cc3ccccc3[nH]2)C1 (stereo not drawn)	USP30 block 33.4, USP17 block 59.9
COc1ccc2nc(N3CC(C(=O)Nc4ccc(C(N)=O)cc4)C3)sc2c1	USP28 block 32, USP30 block 62, USP17 block 65
COc1cccc(OCCCn2c(CN(C)C(=O)c3ccco3)nc3ccccc32)c1	none
Cc1cccc(-n2nc(C)c3c2NC(=O)CC3C(=O)c2cc3ccccc3o2)c1 (stereo not drawn)	USP17 block 70.4

Assay outcomes: PubChem BioAssay, Buhrlage Lab, Dana-Farber Cancer Institute and Novartis Institutes for BioMedical Research (Cambridge, Mass)
